In the library only some 20% were active in any assay of this set; here they are far more common.
Pf growth 96h – P. falciparum growth inhibition at 96 hour, primary screen for plastid delayed-death inhibitors; P. falciparum luciferase reporter growth, 96 h; Potency, µM (series often up to 28.7 µM), without a hit: at the top dose activity change, negative = inhibition, most hits filed as inhibitors; 6.9% of 320,000 active; AID 504834; also: potency is read from the fitted curve at half-maximal effect; % is scaled to controls: 0 for no effect and ±100 for the full control effect
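Delayed-death screen, second-generation endpoint: infected erythrocytes, 2% hematocrit, 0.05% parasitemia final; 96 hours at 37 C, 5% CO2; luciferase detection reagent; luminescence decrease equals reduced growth.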
Pf growth 48h – P. falciparum growth inhibition at 48 hours (one generation); P. falciparum luciferase growth in erythrocytes, 48 h; 5.9% of 310,000 active; Potency, µM (titrated, usually from 28.7 µM), for inactives: at the top dose activity change, negative = inhibition, usual class: inhibitors; AID 504832; also: potency is read from the fitted curve at half-maximal effect; % is scaled to controls: 0 for no effect and ±100 for the full control effect
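Read-out is firefly luciferase luminescence from an integrated reporter in P. falciparum, so falling signal marks reduced parasite growth. Infected erythrocytes were at 2% hematocrit and 0.1% parasitemia (final) in Albumax-supplemented RPMI 1640.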
CHX counter – affects cycloheximide protein synthesis inhibition readout, counter-screen | 12% of 300,000 active | cell reporter, cycloheximide protein synthesis inhibition counterscreen | max response, %; in the data active = max response mostly above about 13%, no sharp cut-off; inactive = mostly below about 14%; also: read at 38.3 µM for the half of the compounds with a filed dose; 0% is about no effect
Shiga toxin inh – blocks Shiga toxin action in Vero cells; Vero cells, Shiga toxin protein synthesis inhibition reporter; inhibition, % at 38.7 µM; 9.2% of 290,000 active; AID 2315; in the data active = inhibition mostly above about 28%, no sharp cut-off; inactive = mostly below about 43%; also: 0% is about no effect
HCMV inh – blocks human cytomegalovirus replication | HFF cells, HCMV-luciferase reporter, 72 h; stronger effect = lower value | activity change, negative = inhibition, % at 57.5 µM | 4.5% of 410,000 active | AID 1259415; in the data active = activity change below about -60%; inconclusive = no clear call, values can overlap the other calls; inactive = above about -39%; also: % is scaled to controls: 0 for no effect and ±100 for the full control effect
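Two compound doses tested in HFFs infected with HCMV-luciferase, MOI 1 PFU/cell, 72 h at 37C. Lysate luminescence read with OneGlo; data normalized against buffer-only and 10uM Salinomycin inhibitor controls.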
Starred values were filed as active, the others as inactive; ? = inconclusive; / = no result given. Unless noted, calls follow the shape of the dose curve; as a rule, active = well fitted inhibition curve with a large enough effect; inconclusive = small, poorly fitted or top-dose-only effect, or another doubt; inactive = no such curve, though single readings can be large or run the other way.

SMILES	Pf growth 96h	Pf growth 48h	CHX counter	Shiga toxin inh	HCMV inh
CN(Cc1cccc(F)c1)C(=O)CNS(=O)(=O)c1ccc2ccccc2c1	34.9%	8.6%	-2.9	24.0	-3.0
CCSc1nnc(N2C(=O)C(O)=C(C(=O)c3ccco3)C2c2cccc(OC)c2)s1 (stereo not drawn)	?	-7.9%	38.6*	90.0*	-10.9
Cc1cc(C)cc(NC(=S)Nc2cccc3cnccc23)c1	?	2.08µM*	6.1	-17.0	-24.1
Cc1c(NC(=O)c2ccccc2)c(=O)n(-c2ccccc2)n1C	10.4µM*	25.2%	-2.1	11.5	-24.9
Cc1[nH]c(N=Nc2ccccc2)nc1N=Nc1ccccc1	9.28µM*	3.7µM*	13.8	70.8*	-37.2
Cc1oc(-c2ccccc2F)nc1CS(=O)(=O)CC(=O)N1CCCCCC1	?	9.4%	-1.9	17.5	-23.4
COc1ccc(-c2csc(-n3ncc(-c4cccs4)c3N)n2)cc1	?	6.7%	4.2	30.7	-37.0
CCC(=O)Nc1ccc2c(c1)nc(CN1CCN(C(C)=O)CC1)n2C	?	/	-4.8	-13.8	35.3
O=C(CN(Cc1ccco1)S(=O)(=O)c1ccccc1)N/N=C/c1cccc(O)c1	-23.3%	-29.1%	-2.8	48.1*	1.4
Nc1cc[n+](CC(=O)c2ccc3c(c2)OCCO3)cc1	?	4.65µM*	-4.3	-7.3	-82.3*
Cc1ccc(NC(=O)C(C)N=C2NS(=O)(=O)c3ccccc32)cc1F (stereo not drawn)	39.2%	-2.2%	28.7*	63.4*	26.3
CC(C)CNC(=S)NC(=O)c1ccc(Cl)cc1Cl	-5.7%	-7.2%	43.3*	54.3*	-23.1
CCCOc1ccc(CN(C(=O)c2cc(=O)c3ccc(C)cc3o2)C2CCS(=O)(=O)C2)cc1 (stereo not drawn)	/	/	/	/	-4.8
CCCCN1CCCC1C(=O)Nc1c(C)cc(C)cc1C (stereo not drawn)	2.62µM*	-24.8%	/	/	/
CC(=O)c1ccc(NC(=O)CN2C(=O)CCc3ccccc32)cc1	/	/	/	/	2.7
CCN(CC)S(=O)(=O)c1ccc(OCC(=O)NCc2ccccc2)cc1	9.28µM*	?	-1.1	-3.4	-3.3
CCOc1cc2sc(N3CCC(C(=O)Nc4ccc(CC)cc4)CC3)nc2cc1Br	/	/	/	/	52.9
COc1ccccc1CNC(=S)NC1CCCCC1	?	-24.9%	1.4	1.5	-73.7*
CC1=NN(c2ccccc2)C(=O)/C1=C/c1cccc(C)c1	12.2%	0.3%	-2.2	46.0	?
COc1cccc(N2CCN(C(=O)C3CCCN(S(=O)(=O)c4cccc5nsnc45)C3)CC2)c1 (stereo not drawn)	/	/	/	/	-7.7
Cc1cc(C(=O)CSc2nc3ccc(Cl)cc3[nH]2)c(C)n1C	?	?	8.0	15.7	36.7
COc1ccc(CCNc2ncnc3c2c(-c2ccccc2)cn3-c2ccc(F)cc2)cc1OC	/	/	/	/	-38.1
O=S(=O)(Nc1ccc2c(c1)OCO2)c1ccc(Cl)cc1F	13.4%	-5.0%	/	/	-36.3
Cc1ccc2nc(-c3ccc(Cl)cc3)cc(C(=O)OCC(=O)c3ccccc3)c2c1	/	/	/	/	-12.4
CC1(c2nnnn2-c2ccc3c(c2)OCCO3)CCC(=O)N1CC(F)(F)F (stereo not drawn)	/	/	/	/	60.1
SMILES	Pf growth 96h	Pf growth 48h	CHX counter	Shiga toxin inh	HCMV inh
CC(C)N(C(=O)COC(=O)[C@@H]1CC(O)CN1S(=O)(=O)c1ccc(C(C)(C)C)cc1)C(C)C (stereo partly drawn)	6.57µM*	4.15µM*	-1.2	41.0	9.0
C=CCn1c(SC(C)C(=O)NCc2ccc3c(c2)OCO3)nc2scc(-c3ccccc3)c2c1=O (stereo not drawn)	6.57µM*	?	-0.9	-17.9	-19.5
COc1ccc(S(=O)(=O)N(C)C)cc1NC(=O)CSC(C)C(=O)Nc1cc(C)on1 (stereo not drawn)	?	-10.0%	/	/	5.9
COc1cc(NC(=O)c2nc3ccccc3nc2N2CCCCC2)cc(OC)c1OC	/	/	/	/	42.7
COC(=O)c1[nH]c2cccc(OC)c2c1NC(=O)CN1CCN(c2cccc(OC)c2)C(C)C1 (stereo not drawn)	-14.1%	?	1.4	-19.8	21.7
CSCCC(NC(=O)c1cc(C)oc1C)C(=O)O (stereo not drawn)	/	2.3%	-1.7	-19.7	24.7
O=C(NC(=S)NC(CO)Cc1ccccc1)c1ccc(F)cc1 (stereo not drawn)	154.3%	98.3%	18.8*	50.6*	-0.1
CCN(CC)S(=O)(=O)c1ccc2c(c1)N(CC(=O)NCCN1CCOCC1)C(=O)CO2	21.2%	-0.1%	-4.5	-7.2	?
O=C(C1CCCN(S(=O)(=O)c2cccc3nsnc23)C1)N1CCN(c2ccccn2)CC1 (stereo not drawn)	67.4%	11.7µM*	12.5	-8.4	-64.8*
Cc1cccc(CNc2nc3cnc(-c4ccc(F)cc4)cc3n2C)c1	/	/	/	/	-3.3
Cc1ccc(Cn2ncc3c(N4CCN(C5CCCC5)CC4)ncnc32)cc1	215.8%	?	11.9	-8.3	?

Screening data (PubChem BioAssay)
